Data on 7 substances can be found in publication PMC12350791.

CHTOP, sequence (Q9Y3Y2 whole entry): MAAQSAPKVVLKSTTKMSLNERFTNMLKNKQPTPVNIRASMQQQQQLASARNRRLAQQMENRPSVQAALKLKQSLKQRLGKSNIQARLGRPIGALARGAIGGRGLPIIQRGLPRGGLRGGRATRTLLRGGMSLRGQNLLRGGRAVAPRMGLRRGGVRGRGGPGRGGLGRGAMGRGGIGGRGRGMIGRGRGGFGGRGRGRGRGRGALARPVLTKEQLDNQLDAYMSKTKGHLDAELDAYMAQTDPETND
DDX39B, Q13838, sequence (Q13838 whole entry): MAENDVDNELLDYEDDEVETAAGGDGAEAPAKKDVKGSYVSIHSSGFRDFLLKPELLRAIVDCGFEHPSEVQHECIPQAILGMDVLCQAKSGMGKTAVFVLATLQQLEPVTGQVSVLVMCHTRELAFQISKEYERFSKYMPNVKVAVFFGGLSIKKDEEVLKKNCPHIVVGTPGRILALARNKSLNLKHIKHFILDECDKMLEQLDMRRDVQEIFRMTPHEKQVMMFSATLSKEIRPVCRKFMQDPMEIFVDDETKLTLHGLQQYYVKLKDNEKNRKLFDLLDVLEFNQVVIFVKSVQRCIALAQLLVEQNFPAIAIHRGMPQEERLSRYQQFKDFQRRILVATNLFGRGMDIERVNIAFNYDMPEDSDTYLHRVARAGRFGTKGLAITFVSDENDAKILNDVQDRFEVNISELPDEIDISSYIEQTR
DDX39A, O00148, sequence (O00148 whole entry): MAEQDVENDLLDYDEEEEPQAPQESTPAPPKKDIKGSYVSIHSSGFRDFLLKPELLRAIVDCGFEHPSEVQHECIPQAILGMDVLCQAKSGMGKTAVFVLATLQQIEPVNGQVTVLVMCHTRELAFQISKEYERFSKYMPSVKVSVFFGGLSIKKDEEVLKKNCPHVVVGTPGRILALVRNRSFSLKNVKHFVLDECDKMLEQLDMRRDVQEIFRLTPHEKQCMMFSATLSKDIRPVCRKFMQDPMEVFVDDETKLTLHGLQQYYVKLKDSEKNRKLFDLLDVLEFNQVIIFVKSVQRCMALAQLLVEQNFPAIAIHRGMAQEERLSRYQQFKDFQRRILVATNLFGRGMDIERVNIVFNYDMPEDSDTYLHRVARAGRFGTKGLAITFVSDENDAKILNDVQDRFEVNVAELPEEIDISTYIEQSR
ERH, P84090, sequence (P84090 whole entry): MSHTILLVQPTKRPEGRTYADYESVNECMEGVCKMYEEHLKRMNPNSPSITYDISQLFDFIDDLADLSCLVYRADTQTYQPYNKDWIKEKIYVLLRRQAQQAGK

For one assay, the target named is ACTR2 (UniProt P61160). The experiment in a line: cross-linking mass spectrometry. To be noted: DSBSO, in cells or nuclear extract, not told apart.
As to ACTR3, P61158, the cross-linked residues result was “K348 - K46”. Consider ARPC1B, O15143, for which the cross-linked residues entry is on record as “K49 - K219”.

Turning to ARPC4, P59998, the cross-linked residues result was “K44 - K322”. Consider ARPC3, O15145, for which the cross-linked residues result was “K61 - K46”.

A further assay concerns the target CHTOP (UniProt Q9Y3Y2). The experiment in a line: cross-linking mass spectrometry. The conditions noted are these: DSBSO, in cells or nuclear extract, not told apart.
In the case of DDX39B, Q13838, the cross-linked residues entry is recorded as “K188 - K226”.

As to DDX39A, O00148, the cross-linked residues result was “K187 - K226”. Same read-out and setting: the result for ERH, P84090 reads “K90 - K30”.
